Screening results as filed in PubChem BioAssay.
Only some compounds are listed: those with a hit (about 6.7% of all), similar ones and a draw of the others.
Pf Dd2 growth: P. falciparum Dd2 growth inhibitors, primary screen, SYBR Green fluorescence, single dose replicates. activity change, % at 10 µM. AID 1159554, 2015. 94,000 compounds, 2.3% hits. 72 h; active compounds read low; in the data active means activity change below about -80%; inconclusive means no clear call, values can overlap the other calls
C diff growth: C. difficile growth inhibitors, primary screen, HTS; Clostridium difficile clinical isolate growth, OD600, 24 h; active compounds read low; growth activity, negative = inhibition, % at 16 µg/mL (by protocol); 86,000 compounds, 0.25% hits; AID 1259249, 2017;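 active means mean growth activity at or below -80% and every replicate also at or below -80%; inconclusive means mean at or below -80% but some replicate above -80%; inactive means mean growth activity above -80%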;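 further: 0% = DMSO wells and -100% = levofloxacin 16 µg/mL wells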
T cruzi growth-1: T. cruzi intracellular proliferation inhibitors, primary screen, cell-based, beta-gal Tulahuen parasites, NIH3T3 host, luminescence | T. cruzi beta-gal in NIH3T3, GalScreen luminescence, 90 h | inhibition, % at 8.34 µM | 77,000 compounds, 5.9% hits;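 active means mean inhibition above about 93%, with at least 55% of replicates each passing it, limit read from the data, passing the limit was not always enough; inconclusive means only one of those two conditions holds; inactive means neither condition holds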
T cruzi growth-2: T. cruzi intracellular proliferation inhibitors, confirmation, cell-based, NIH3T3 host, beta-gal parasite, luminescence, cherry-pick; shares compounds with T cruzi growth-1; T. cruzi beta-gal in NIH3T3, GalScreen luminescence, 90 h; inhibition, % at 8.35 µM; 5,600 compounds, 72% hits; AID 651739, 2012;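 active means mean replicate inhibition above about 95% and at least 55% of replicates individually reaching it, limit read from the data; inconclusive means only one of the two criteria is met; inactive means neither criterion is met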
T cruzi growth-3: inhibitors of intracellular T. cruzi replication, confirmation, NIH3T3 host cells, beta-gal parasites, cherry-pick, set 2; inhibition, % at 2.09 µM; T. cruzi beta-gal in NIH3T3, GalScreen luminescence, 90 h; AID 651740, 2012; 5,600 compounds, 21% hits; shares compounds with T cruzi growth-1;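 active means mean inhibition above about 95%, with at least 55% of replicates also reaching it, limit read from the data; inconclusive means meets just one of the two conditions; inactive means meets neither condition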;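 further: plate controls were neutral control median for no effect and positive control median for full effect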
3T3 cytotox: cytotoxicity in mouse NIH/3T3 fibroblasts, confirmation, cytotoxicity control for T. cruzi proliferation inhibitor project, cell-based, cherry-pick, single point; 5,600 compounds, 14% hits; NIH/3T3 viability, CellTiter-Glo ATP luminescence, 90 h; AID 651742, 2012; cytotoxicity (signal decrease), % at 8.35 µM; shares compounds with T cruzi growth-1;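 active means mean signal decrease across replicates above about 35% based on untreated-well scatter, with enough replicates individually passing, limit read from the data; inconclusive means no rule stated though some were filed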;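 further: 0% = median of neutral control wells and 100% = median of positive control wells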
NIH3T3 tox 2: NIH/3T3 fibroblast cytotoxicity, confirmation, cytotoxicity control, cell-based, cherry-pick, single point, set 2 | shares compounds with T cruzi growth-1 | NIH/3T3 viability, CellTiter-Glo ATP luminescence, 90 h | inhibition, % at 24.9 µM | 5,600 compounds, 56% hits | AID 651744, 2012;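 active means mean loss of cell viability signal at or above a set limit, and enough replicates individually reaching it; inconclusive means meets only the mean limit or only the replicate share; inactive means meets neither condition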;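 further: 0% = median of neutral control wells and 100% = median of positive control wells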
Numbers without * were called inactive; u = inconclusive; x = no result given; ! = a repeat was not active.

SMILES	Pf Dd2 growth	C diff growth	T cruzi growth-1	T cruzi growth-2	T cruzi growth-3	3T3 cytotox	NIH3T3 tox 2
CS(=O)(=O)Nc1ccc2c(c1)[C@H]1C[C@@H](CC(=O)N3CCc4ccccc4C3)O[C@H](CO)[C@H]1O2	-1	-7	x	x	x	x	x
C[C@H]1CN([C@@H](C)CO)C(=O)CCCn2cc(nn2)CO[C@H]1CN(C)C(=O)c1ccc(N2CCN(C)CC2)cc1	-6	-1	u	42	-20	-25	-38
C[C@@H]1CCCCO[C@@H](CN(C)CC2CCCCC2)[C@@H](C)CN([C@H](C)CO)C(=O)c2cc(NC(=O)Nc3ccc(F)cc3)ccc2O1	-68	13	117*	100*	109*	29	103*
CN(C)C(=O)C[C@@H]1CC[C@@H]2[C@@H](COc3ccc(NC(=O)C4CCC4)cc3C(=O)N2C)O1	2	-5	x	x	x	x	x
C[C@H](CO)N1C[C@H](C)[C@H](CN(C)S(=O)(=O)c2cccs2)Oc2ncc(C#Cc3ccccc3)cc2C1=O	-42	0	119*!	109*	67	24	16
COc1ccc(CN(C)C[C@H]2OCCCC[C@H](C)Oc3ccc(NC(=O)NC4CCCCC4)cc3C(=O)N([C@H](C)CO)C[C@@H]2C)cc1	23	-1	46	x	x	x	x
O=C(C[C@@H]1C[C@H]2c3cc(NS(=O)(=O)c4ccc(F)cc4)ccc3O[C@H]2[C@@H](CO)O1)NCc1ccc(Oc2ccccc2)cc1	-16	x	115*	u	54	37*	67*
COc1ccc(C#Cc2ccc([C@@H]3[C@H]4CN(C(=O)Nc5ccc(F)cc5)CCCCN4[C@H]3CO)cc2)cc1	-7	49	1	x	x	x	x
CCC(=O)N1CCC2(CC1)CN(CC1CCCCC1)[C@H](CO)c1c2c2ccc(OC)cc2n1C	42	x	x	x	x	x	x
C[C@@H]1CCCCO[C@H](CN(C)C(=O)Nc2ccc(C(F)(F)F)cc2)[C@@H](C)CN([C@H](C)CO)C(=O)c2cc(NC(=O)c3ccncc3)ccc2O1	-26	4	46	x	x	x	x
COc1ccccc1-c1ccc2c(c1)O[C@@H](CN(C)S(=O)(=O)c1ccccc1)[C@H](C)CN([C@@H](C)CO)S2(=O)=O	u	5	98*	104*	92	47*	38*
COc1ccc(-c2ccc([C@@H]3[C@@H](CO)N4CCCCN(C(=O)c5ccc(F)cc5)C[C@@H]34)cc2)cc1	22	-5	67	x	x	x	x
COCC#Cc1cnc2c(c1)C(=O)N([C@@H](C)CO)C[C@@H](C)[C@@H](CN(C)C(=O)C1CC1)O2	0	x	-41	x	x	x	x
C[C@H](CO)N1C[C@H](C)[C@@H](CN(C)Cc2ccc3c(c2)OCO3)Oc2ccc(NC(=O)CCN3CCOCC3)cc2C1=O	11	5	42	x	x	x	x
COc1ccc(S(=O)(=O)N(C)C[C@@H]2Oc3ccc(NC(=O)Cc4cn(C)c5ccccc45)cc3C(=O)N([C@@H](C)CO)C[C@@H]2C)cc1	-73	6	102*	85	27	-5	46*
Cc1ccc(S(=O)(=O)N(C)C[C@H]2OCCCC[C@H](C)Oc3ccc(NS(=O)(=O)c4ccc(Cl)cc4)cc3C(=O)N([C@H](C)CO)C[C@H]2C)cc1	-68	5	108*	97*	109*	-23	u
C[C@@H]1CCCCO[C@@H](CN(C)Cc2ccc3c(c2)OCO3)[C@H](C)CN([C@H](C)CO)C(=O)c2cc(NC(=O)Nc3ccc4c(c3)OCO4)ccc2O1	-68	x	x	x	x	x	x
O=S(=O)(N[C@@H]1CC[C@@H](CCn2cc(-c3cccc(F)c3)nn2)O[C@@H]1CO)c1ccccc1	5	-5	-3	x	x	x	x
CCCC#Cc1cnc2c(c1)C(=O)N([C@@H](C)CO)C[C@@H](C)[C@@H](CN(C)Cc1ccc(F)cc1)O2	-45	10	72	x	x	x	x
OC[C@@H]1[C@@H](c2ccc(C3=CCCC3)cc2)[C@@H]2CN(CCC(F)(F)F)CCCCN12	-27	-10	89	x	x	x	x
C[C@@H]1CN([C@H](C)CO)C(=O)Cc2cc(NC(=O)CCCCCC(=O)Nc3ccccc3N)ccc2O[C@H]1CN(C)Cc1ccc2c(c1)OCO2	-40	-5	35	x	x	x	x
O=C(Cc1cccnc1)N[C@H]1CC[C@H](CCNS(=O)(=O)c2ccccc2Cl)O[C@H]1CO	9	-5	-61	x	x	x	x
CN(C)CC(=O)N[C@H]1CC[C@@H](CCn2cc(C3CC3)nn2)O[C@@H]1CO	10	1	x	x	x	x	x
C[C@H]1CCCCO[C@@H](CN(C)Cc2ccc(C(F)(F)F)cc2)[C@@H](C)CN([C@@H](C)CO)C(=O)c2cc(NS(=O)(=O)c3ccccc3)ccc2O1	-29	x	76	x	x	x	x
CO[C@@H]1CN(C)C(=O)c2cc(NC(=O)Cc3ccccc3)ccc2OC[C@@H](C)N(CC2CC2)C[C@H]1C	-15	1	19	x	x	x	x
SMILES	Pf Dd2 growth	C diff growth	T cruzi growth-1	T cruzi growth-2	T cruzi growth-3	3T3 cytotox	NIH3T3 tox 2
CNC[C@H]1Oc2ncc(C#CCC(C)C)cc2C(=O)N([C@H](C)CO)C[C@H]1C	-57	4	105*	106*	89	5	22
O=S(=O)(c1ccc(F)cc1)N1CC[C@@H]2[C@@H](CO)Nc3ccc(C#Cc4cccc(F)c4)cc3[C@@H]21	-10	36	x	x	x	x	x
Cc1ccc(-c2cnc3c(c2)C(=O)N([C@H](C)CO)C[C@H](C)[C@@H](CN(C)Cc2ccccc2F)O3)cc1	-22	4	109*!	108*	60	5	69*
CCCNC(=O)Nc1ccc2c(c1)C(=O)N(C)C[C@H](OC)[C@H](C)CN(C(=O)C1CCC1)[C@H](C)CO2	x	x	92	x	x	x	x
COc1ccccc1NC(=O)N1CCCCN2[C@H](CO)[C@@H](c3ccc(C#Cc4ccccc4)cc3)[C@H]2C1	-73	1	112*	102*	102*	119*	105*
O=C(C1CCC1)N1CCCCN2[C@H](CO)[C@H](c3ccc(C#CC4CCCC4)cc3)[C@H]2C1	-52	48	101*	104*	95	22	103*
CO[C@@H]1CN(C)C(=O)c2cc(NC(C)=O)ccc2OC[C@H](C)N(CCC(F)(F)F)C[C@@H]1C	8	x	17	x	x	x	x
OC[C@H]1Nc2ccc(C#Cc3ccccc3)cc2[C@@H]2[C@H]1CCN2Cc1nccs1	-47	51	98*	97*	101*	-3	104*
N#Cc1cccc(-c2ccc([C@H]3[C@H](CO)N4CCCCN(C(=O)Nc5ccc(F)cc5)C[C@@H]34)cc2)c1	4	35	102*	104*	66	21	105*
